# High-throughput results deposited in PubChem BioAssay by Broad Institute.
# aSyn 5UTR act: Activators working through SNCA 5'UTR binding (MLPCN); activity score, % (tested at 7.5 µM), hits read low; hit rate 7.1% among 300,000; alpha-synuclein 5'UTR reporter, activators screen; AID 1814; in the data active = activity score below about -60%
# Active calls of the source: *. Not all results are given here.
SMILES,aSyn 5UTR act
CCn1c(=S)[nH]c2scc(-c3cccs3)c2c1=O,-72*
C(=N\Nc1cc(N2CCCCC2)ncn1)/c1ccco1,-129*
CC(Cc1ccccc1)NC(=O)c1cc2ccccc2o1 (stereo not given),-162*
COC(=O)c1c(NC(=O)c2ccccc2[N+](=O)[O-])sc2c1CC(C)(C)NC2(C)C,-70*
CCCn1nnc(NC(=O)c2cccc(OCC)c2)n1,-141*
COc1ccc(NC(=O)CCOc2ccccc2)cc1,-126*
COc1cc2c(C#N)c(N3CCc4ccccc4C3)nc(N)c2c(N)n1,-88*
COc1ccccc1C(=O)NNC(=S)NC(=O)c1cccs1,73
c1ccc(OCCCc2nc(-c3ccccn3)no2)cc1,-85*
COc1ccc(N2Nc3n[nH]c(N)c3N2)cc1,-73*
Clc1ccc(Cl)c(-c2nc(-c3ccncc3)no2)c1,-131*
Fc1cccc(Cl)c1Cn1nnc(-c2ccc3c(c2)OCO3)n1,-97*
Clc1cccc(Nc2nc(-c3ccncc3)cs2)c1,-159*
COc1cc(O)oc1C=Nc1ccc(Cl)cc1,-64*
COc1ccc(NC(=O)NCCC2=CCCCC2)cc1,-131*
CC(C)CCOc1ccc(C(=O)NCCC(=O)N2CCOCC2)cc1,-82*
O=C(Nc1ccc2nn(-c3ccccc3)nc2c1)c1cccs1,-178*
Cc1ccc(C2Nc3ccccc3-c3nc4ccccc4n32)o1 (stereo not given),-104*
CC(=O)Nc1cccc(-c2csc(Nc3cc(C)ccn3)n2)c1,-63*
COc1ccc(C(=O)/C=C2\Sc3ccccc3N2C)cc1,-179*
N#C/C(=C/c1ccncc1)c1nc2ccccc2s1,-89*
O=C(N/N=C/c1cccc(NC(=O)c2ccc(Cl)cc2)c1)c1cccc(O)c1,-68*
CC(=O)Nc1cccc(C(=O)N/N=C/c2ccc(F)cc2)c1,-115*
O=C(CSc1ccc(Br)cc1)N1CCOCC1,-65*
Cc1cc(NCCN2CCOCC2)n2ncc(-c3ccccc3)c2n1,-62*
SMILES,aSyn 5UTR act
O=C(/C=C/c1ccccc1)Nc1ccc(Cl)cn1,-95*
CCOC(=O)c1c(C)oc2c1c(CN1CCN(C(=O)OCC)CC1)c(O)c1ccccc12,-205*
COC(=O)c1cnn(-c2cc(Oc3cccc(C)c3)ncn2)c1N,-138*
Cc1cc(N/C=C/C(=O)c2ccc(Br)cc2)no1,-198*
Cc1cccc(Oc2coc3cc(OC(=O)c4cncc(Br)c4)ccc3c2=O)c1,-73*
Nc1ccc(-c2nc3ccc(N)cc3[nH]2)cc1,-62*
Cc1csc(NC(=O)CSc2ncc(-c3ccccc3)[nH]2)n1,-97*
CCOC(=O)c1c(C)oc2c1c(C(c1ccccc1)N1CCOCC1)c(O)c1ccccc12 (stereo not given),-205*
COc1ccc(C(=O)CSc2cc(C)[nH]c(=O)n2)cc1,-86*
Cc1ccc(NC(=O)c2cc(=O)c3ccccc3o2)cc1,-190*
C/C(=N\NC(=O)c1ccc(F)cc1)c1ccc(NC(=O)Cc2ccccc2)cc1,-75*
On1c(-c2ccc(Cl)cc2)nc2ccccc21,-146*
O=C(/C=C/c1ccco1)Nc1ccc(-c2nc3ccccc3[nH]2)cc1,89
Oc1ccc(-c2csc(-c3ccccc3)n2)cc1O,-224*
O=C(c1ccc2c(c1)OCO2)N1CCN(c2cccc(C(F)(F)F)c2)CC1,-77*
Cc1ccc(NC(=S)NCCc2ccccc2)nc1,-99*
Clc1ccc(-c2ccc(CNCC3CCCO3)o2)cc1 (stereo not given),-67*
CC(C)C(=O)Nc1cccc(-c2csc(-c3ccccc3)n2)c1,-70*
CCNC(=S)Nc1ccc(N2CCCCC2)cc1,-159*
Cc1c(Cl)c([N+](=O)[O-])nn1CCCC(=O)NCCc1ccccc1,-64*
Cc1cccnc1NC(=O)c1cc2ccccc2oc1=O,-200*
O=C(OCC(=O)N1CCCC1)c1ccccc1O,-85*
CC(C)c1ccc(-c2cc(C(=O)N3N=C(C(F)F)CC3(O)C(F)F)c3ccccc3n2)cc1 (stereo not given),-166*
O=C(/C(C=Nc1ccc(F)cc1)=C(/O)c1ccco1)C(F)(F)F,-113*
CCS(=O)(=O)c1ncc(Cl)c(C(=O)Nc2ccc(S(=O)(=O)N(C)c3ccccc3)cc2)n1,78
SMILES,aSyn 5UTR act
O=C(Nc1cccc(-c2nc3ccccc3s2)c1)c1cc(-n2cnnc2)ccc1Cl,-85*
Nc1ccc(-c2nnc(-c3ccc(N)cc3)o2)cc1,-106*
Oc1ccc(N=Nc2ccc3ccccc3c2)cc1,-73*
C=CCN(C(=O)CCc1ccccc1OC)c1nc(-c2ccc(S(C)(=O)=O)cc2)cs1,71
O=C(C1=NN[C@@H]2C(=O)N(c3cccc(F)c3)C(=O)[C@H]12)c1ccc2ccccc2n1,-79*
Cc1cccn2cc(CNc3ccccc3)nc12,-73*
N/C(=N\OC(=O)c1ccccc1Br)c1cccc([N+](=O)[O-])c1,-77*
CC(NC(=O)c1sc2ccccc2c1Cl)C1CCCO1 (stereo not given),-65*
O=C(Nc1ccncc1)c1sc2ccccc2c1Cl,-97*
Clc1ccc(CSc2nnc3ccccn23)c(Cl)c1,-75*
Cc1cccc(NC(=O)c2cc(-c3cc(Cl)ccc3O)n[nH]2)c1,-224*
Cc1ccccc1C(=O)N1CCc2cc(-c3csc(NC(=O)CN4CCCC4)n3)ccc21,-99*
O=C1OC(c2ccccc2)=C/C1=C/N1CCCCC1,-185*
O=c1[nH]c(-c2ccccc2)nc2sc(-c3ccccc3)cc12,-235*
CCOC(=O)N1CCC(Nc2nc3ccccc3nc2NS(=O)(=O)c2ccc(Cl)cc2)CC1,-88*
COc1cccc(-n2cc(-c3ccc(F)cc3)[nH]c2=S)c1,-158*
CC(=O)N1N=C(c2ccc(C)cc2)CC1c1ccco1 (stereo not given),-98*
N#CC(C#N)=Cc1c(N2CCN(c3ccccc3)CC2)nc2ccccn2c1=O,-72*
N#C/C(=C\c1ccc(N2CCOCC2)cc1)c1ccccc1,-132*
COc1ccc(/C=C2\COc3ccccc3C2=O)c(OC)c1,-140*
CCc1ccc(-c2nc(C(N)=O)c3[nH]c(=O)n(-c4ccccc4OC)c3n2)cc1,82
Cc1ccc(-n2nc3ccc(NC(=O)/C=C/c4ccco4)cc3n2)cc1,-202*
O=C(NCc1ccccn1)Nc1ccc(Cl)cc1Cl,-97*
Cc1[nH]c2ccccc2c1CN1CCc2ccccc2C1,-62*
CN(C(=O)c1cccc(N2C(=O)C3C4C=CC(C4)C3C2=O)c1)C1CCCCC1 (stereo not given),-102*
SMILES,aSyn 5UTR act
Nc1c(-c2ccccc2)cnn1-c1cccc(Cl)c1,-144*
Cc1ccccc1-c1noc(-c2ccc(Cl)cc2)n1,-192*
COc1ccc(NC(=O)Nc2ccc(F)cc2F)cc1,-139*
COc1ccccc1NC(=O)COc1ccccc1,-91*
C/C(=N\NC(=O)c1cccc(O)c1)c1ccc(NC(=O)Cc2ccccc2)cc1,-85*
Cc1cc2oc(C(=O)Nc3c(C)n(C)n(-c4ccccc4)c3=O)c(C)c2cc1C,-63*
CC(=O)c1cnc2cc(-c3ccc(Cl)cc3)nn2c1C,-95*
O=C(CSc1ccc(F)cc1)Nc1ccc(C2SCCS2)cc1,-155*
C#CCOCCOCCOCCNc1nc(N2CCN(C(=O)CCCCCCCCCCNC(=O)[C@H](CCCCN)n3cc(CCCC(=O)O)nn3)CC2)nc(N2CCN(C(=O)CCCCCCCCCCNC(=O)[C@H](CCCN=C(N)N)n3cc(C[C@@H](C)CC)nn3)CC2)n1,-132*
Cc1ccccc1OCc1nc2c3cnn(C)c3ncn2n1,-152*
CCN(CC)c1ccc(/C=N/Nc2nc3ccccc3[nH]2)c(O)c1,84
COc1cc(/C=C2/CC/C(=C/c3ccc(O)c(OC)c3)C2=O)ccc1O,-71*
Nc1[nH]n2c(=O)cc(-c3ccccc3)nc2c1N=Nc1ccccc1,68
COc1cc(C(=O)N/N=C/c2cn(Cc3cccc(F)c3)c3ccccc23)ccc1O,62
